Assay results published in the supplement of paper PMC10811239.

How the values were obtained:
Experiment in all cases: bioluminescence (viable cell) signal fold change after vs before treatment, normalised to DMSO (ratio); higher = more tumour cell growth / less inhibition
Conditions in all cases: 10 µM; treatment time 6 days
[1] = test system: LEGO organoid PT (PTEN-/-; TP53-/-)
Method: (§1)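 Luc2-labelled iPSC-derived glioblastoma-like organoids (LEGOs, genotypes PT = PTEN-/-;TP53-/-, PTCC = plus CDKN2A/B-/-, PTN = plus NF1-/-) were treated with 10 uM drug for 6 days (applied every other day) at 37 C. Bioluminescence imaging was done before treatment and 2 days after the last dose. BLI signals were normalised to the DMSO control on the same day and then to the pre-treatment signal (N=3).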

[2] = test system: LEGO organoid PTCC (PTEN-/-; TP53-/-; CDKN2A-/-; CDKN2B-/-)
Method: as §1

[3] = test system: LEGO organoid PTN (PTEN-/-; TP53-/-; NF1-/-)
Method: as §1

SMILES: CCCCCCCCCCC[C@@H](C[C@@H]1OC(=O)[C@H]1CCCCCC)OC(=O)[C@H](CC(C)C)NC=O [Orlistat]
- bioluminescence [1]: 1.4
- bioluminescence [2]: 0.925
- bioluminescence [3]: 1.32

SMILES: O.O.O.O.[Li][O]C(=O)CC(O)(CC(=O)[O][Li])C(=O)[O][Li] [Lithium citrate tetrahydrate]
- bioluminescence [1]: 1.01
- bioluminescence [2]: 0.787
- bioluminescence [3]: 1.25

SMILES: COc1ccc(CNc2nc(N3CCC[C@H]3CO)ncc2C(=O)NCc2ncccn2)cc1Cl [Avanafil]
- bioluminescence [1]: 0.905
- bioluminescence [2]: 0.873
- bioluminescence [3]: 1.11

SMILES: Cl.O=c1n(CCCN2CCN(c3cccc(Cl)c3)CC2)nc2ccccn12 [Trazodone hydrochloride]
- bioluminescence [1]: 1.97
- bioluminescence [2]: 2.62
- bioluminescence [3]: 0.985

SMILES: COc1ccc2c(c1)c(CC(=O)O)c(C)n2C(=O)c1ccc(Cl)cc1 [Indometacin]
- bioluminescence [1]: 1.04
- bioluminescence [2]: 1.24
- bioluminescence [3]: 1.76

SMILES: COc1cc2c(cc1OC)C(=O)C(CC1CCN(Cc3ccccc3)CC1)C2 (stereo not drawn) [Donepezil]
- bioluminescence [1]: 0.84
- bioluminescence [2]: 0.645
- bioluminescence [3]: 1.1

SMILES: CC[C@]1(O)C[C@H]2C[N@](CCc3c([nH]c4ccccc34)[C@@](C(=O)OC)(c3cc4c(cc3OC)N(C=O)[C@H]3[C@@](O)(C(=O)OC)[C@H](OC(C)=O)[C@]5(CC)C=CCN6CC[C@]43[C@@H]65)C2)C1.O=S(=O)(O)O [Vincristine sulfate]
- bioluminescence [1]: 0.224
- bioluminescence [2]: 2.47
- bioluminescence [3]: 0.8

SMILES: CCc1c(C)[nH]c2c1C(=O)C(CN1CCOCC1)CC2.Cl (stereo not drawn) [Molindone hydrochloride]
- bioluminescence [1]: 0.607
- bioluminescence [2]: 1.39
- bioluminescence [3]: 1.2

SMILES: CSCC[C@@H](N)C(=O)O [Methionine]
- bioluminescence [1]: 1.1
- bioluminescence [2]: 0.816
- bioluminescence [3]: 1.35

SMILES: CCC1(c2ccccc2)C(=O)NCNC1=O [Primidone]
- bioluminescence [1]: 0.985
- bioluminescence [2]: 0.824
- bioluminescence [3]: 0.89

SMILES: CCC(C)n1ncn(-c2ccc(N3CCN(c4ccc(OC[C@H]5CO[C@](Cn6cncn6)(c6ccc(Cl)cc6Cl)O5)cc4)CC3)cc2)c1=O (stereo partly drawn) [Itraconazole]
- bioluminescence [1]: 1.69
- bioluminescence [2]: 0.596
- bioluminescence [3]: 1.31

SMILES: CC[C@H](C)C(=O)O[C@H]1C[C@@H](C)C=C2C=C[C@H](C)[C@H](CC[C@@H]3C[C@@H](O)CC(=O)O3)[C@H]21 [Lovastatin]
- bioluminescence [1]: 1.33
- bioluminescence [2]: 1.02
- bioluminescence [3]: 0.3

SMILES: CN(C)CCC=C1c2ccccc2COc2ccccc21.Cl [Doxepin hydrochloride]
- bioluminescence [1]: 1.71
- bioluminescence [2]: 1.05
- bioluminescence [3]: 0.742

SMILES: NC(CO)(CO)CO.O=C(c1ccccc1)c1ccc2n1CCC2C(=O)O (stereo not drawn) [Ketorolac tromethamine salt]
- bioluminescence [1]: 1.75
- bioluminescence [2]: 1.57
- bioluminescence [3]: 2.19

SMILES: CCN(CC)C(=O)[C@@]1(c2ccccc2)C[C@H]1CN.Cl [Milnacipran ((1S-cis) hydrochloride)]
- bioluminescence [1]: 0.856
- bioluminescence [2]: 2.09
- bioluminescence [3]: 0.808

SMILES: Nc1cccc2c1CN(C1CCC(=O)NC1=O)C2=O (stereo not drawn) [Lenalidomide]
- bioluminescence [1]: 2.02
- bioluminescence [2]: 4.82
- bioluminescence [3]: 3.63

SMILES: COc1cc2c(Nc3ccc(Br)cc3F)ncnc2cc1OCC1CCN(C)CC1 [Vandetanib]
- bioluminescence [1]: 1.32
- bioluminescence [2]: 0.918
- bioluminescence [3]: 0.168

SMILES: O=c1cc(O)c(Cl)c[nH]1 [Gimeracil]
- bioluminescence [1]: 0.79
- bioluminescence [2]: 0.774
- bioluminescence [3]: 1.25

SMILES: Cl.O=C1CN2Cc3c(ccc(Cl)c3Cl)NC2=N1 [Anagrelide hydrochloride]
- bioluminescence [1]: 1.02
- bioluminescence [2]: 0.834
- bioluminescence [3]: 1

SMILES: CO[C@H]1/C=C/O[C@@]2(C)Oc3c(C)c(O)c4c(O)c(c(/C=N/N5CCN(C6CCCC6)CC5)c(O)c4c3C2=O)NC(=O)/C(C)=C\C=C\[C@H](C)[C@H](O)[C@@H](C)[C@@H](O)[C@@H](C)[C@H](OC(C)=O)[C@@H]1C [Rifapentine]
- bioluminescence [1]: 3.28
- bioluminescence [2]: 0.434
- bioluminescence [3]: 1.39

SMILES: NC[C@H]1CC[C@H](C(=O)O)CC1 [Amstat]
- bioluminescence [1]: 1.51
- bioluminescence [2]: 0.622
- bioluminescence [3]: 0.778

SMILES: Nc1nc2ccc(OC(F)(F)F)cc2s1 [Riluzole]
- bioluminescence [1]: 0.939
- bioluminescence [2]: 1.26
- bioluminescence [3]: 1.01

SMILES: O=C(O)c1cc(/N=N/c2ccc(S(=O)(=O)Nc3ccccn3)cc2)ccc1O [Sulfasalazine]
- bioluminescence [1]: 0.941
- bioluminescence [2]: 1.43
- bioluminescence [3]: 0.504

SMILES: O=C([O-])CCCc1ccccc1.[Na+] [Sodium Phenylbutyrate]
- bioluminescence [1]: 1.37
- bioluminescence [2]: 0.911
- bioluminescence [3]: 3.02

SMILES: CC/C(=C(\c1ccccc1)c1ccc(OCCN(C)C)cc1)c1ccccc1 [Tamoxifen]
- bioluminescence [1]: 0.646
- bioluminescence [2]: 0.468
- bioluminescence [3]: 0.103

SMILES: Cc1ccccc1C(OCCN(C)C)c1ccccc1.Cl (stereo not drawn) [Orphenadrine hydrochloride]
- bioluminescence [1]: 1.02
- bioluminescence [2]: 1.18
- bioluminescence [3]: 1.59

SMILES: N[C@@H](Cc1ccc(O)c(O)c1)C(=O)O [Levodopa]
- bioluminescence [1]: 0.963
- bioluminescence [2]: 1.76
- bioluminescence [3]: 1.33

SMILES: CS(=O)(=O)CCNCc1ccc(-c2ccc3ncnc(Nc4ccc(OCc5cccc(F)c5)c(Cl)c4)c3c2)o1.Cc1ccc(S(=O)(=O)O)cc1.Cc1ccc(S(=O)(=O)O)cc1 [Lapatinib Ditosylate]
- bioluminescence [1]: 1.34
- bioluminescence [2]: 1.03
- bioluminescence [3]: 0.778

SMILES: Cl.OC[C@H]1NC[C@H](O)[C@@H](O)[C@H]1O [Migalastat hydrochloride]
- bioluminescence [1]: 0.868
- bioluminescence [2]: 0.51
- bioluminescence [3]: 0.719

SMILES: Cl.N=C1CCCN1Cc1[nH]c(=O)[nH]c(=O)c1Cl [Tipiracil hydrochloride]
- bioluminescence [1]: 0.741
- bioluminescence [2]: 1.21
- bioluminescence [3]: 0.848

SMILES: NC(=O)c1cn(Cc2c(F)cccc2F)nn1 [Rufinamide]
- bioluminescence [1]: 0.54
- bioluminescence [2]: 2.69
- bioluminescence [3]: 1

SMILES: CO/N=C(\C(=O)N[C@@H]1C(=O)N2C(C(=O)[O-])=C(COC(C)=O)CS[C@H]12)c1csc(N)n1.[Na+] [Cefotaxime sodium]
- bioluminescence [1]: 0.745
- bioluminescence [2]: 1.45
- bioluminescence [3]: 0.707

SMILES: CSc1ccc2c(c1)N(CCC1CCCCN1C)c1ccccc1S2.Cl (stereo not drawn) [Thioridazine hydrochloride]
- bioluminescence [1]: 0.68
- bioluminescence [2]: 0.704
- bioluminescence [3]: 1.56

SMILES: CCOc1nc2cccc(C(=O)OC(C)OC(=O)OC3CCCCC3)c2n1Cc1ccc(-c2ccccc2-c2nn[nH]n2)cc1 (stereo not drawn) [Candesartan Cilexetil]
- bioluminescence [1]: 1.14
- bioluminescence [2]: 1.17
- bioluminescence [3]: 1.04

SMILES: Clc1ccc(COC(Cn2ccnc2)c2ccc(Cl)cc2Cl)c(Cl)c1.O=[N+]([O-])O (stereo not drawn) [Miconazole nitrate]
- bioluminescence [1]: 0.225
- bioluminescence [2]: 0.22
- bioluminescence [3]: 1.21

SMILES: C#Cc1cccc(Nc2ncnc3cc(OCCOC)c(OCCOC)cc23)c1.Cl [Erlotinib hydrochloride]
- bioluminescence [1]: 1.53
- bioluminescence [2]: 1.66
- bioluminescence [3]: 2.02

SMILES: CCc1cc(C(N)=S)ccn1 [Ethinamide]
- bioluminescence [1]: 2.05
- bioluminescence [2]: 0.707
- bioluminescence [3]: 1.99

SMILES: COc1cc(Nc2c(C#N)cnc3cc(OCCCN4CCN(C)CC4)c(OC)cc23)c(Cl)cc1Cl [Bosutinib]
- bioluminescence [1]: 1.24
- bioluminescence [2]: 0.731
- bioluminescence [3]: 0.669

SMILES: CC(C)NCC(O)COc1ccc(CC(N)=O)cc1 (stereo not drawn) [Atenolol]
- bioluminescence [1]: 1.39
- bioluminescence [2]: 0.484
- bioluminescence [3]: 0.649

SMILES: CC(=O)O.Cc1c(-c2ccc(O)cc2)n(Cc2ccc(OCCN3CCCCCC3)cc2)c2ccc(O)cc12 [Bazedoxifene acetate]
- bioluminescence [1]: 0.897
- bioluminescence [2]: 1.37
- bioluminescence [3]: 0.0363

SMILES: CC(=O)OCC(=O)[C@@]1(O)CC[C@H]2[C@@H]3CCC4=CC(=O)C=C[C@]4(C)[C@H]3[C@@H](O)C[C@@]21C [Prednisolone-21-acetate]
- bioluminescence [1]: 0.578
- bioluminescence [2]: 1.01
- bioluminescence [3]: 0.956

SMILES: CS(=O)(=O)O.Cc1ccc(NC(=O)c2ccc(CN3CCN(C)CC3)cc2)cc1Nc1nccc(-c2cccnc2)n1 [Imatinib Mesylate]
- bioluminescence [1]: 0.751
- bioluminescence [2]: 1.35
- bioluminescence [3]: 2.11

SMILES: NS(=O)(=O)Cc1noc2ccccc12 [Zonisamide]
- bioluminescence [1]: 0.521
- bioluminescence [2]: 1.19
- bioluminescence [3]: 1.19

SMILES: NC(=O)N[C@@H](CCC(=O)O)C(=O)O [Carglumic Acid]
- bioluminescence [1]: 1.27
- bioluminescence [2]: 0.631
- bioluminescence [3]: 1.55

SMILES: CCC1=CC2CN(C1)Cc1c([nH]c3ccccc13)[C@](C(=O)OC)(c1cc3c(cc1OC)N(C)[C@H]1[C@@](O)(C(=O)OC)[C@H](OC(C)=O)[C@]4(CC)C=CCN5CC[C@]31[C@@H]54)C2.O=C(O)[C@H](O)[C@@H](O)C(=O)O.O=C(O)[C@H](O)[C@@H](O)C(=O)O (stereo partly drawn) [Vinorelbine ditartrate]
- bioluminescence [1]: 0.558
- bioluminescence [2]: 0.445
- bioluminescence [3]: 1.54

SMILES: CCc1cc2c(cc1N1CCC(N3CCOCC3)CC1)C(C)(C)c1[nH]c3cc(C#N)ccc3c1C2=O [Alectinib]
- bioluminescence [1]: 1.13
- bioluminescence [2]: 2.57
- bioluminescence [3]: 0.961

SMILES: FC(F)(F)c1ccc(CNc2ccc(Cc3c[nH]c4ncc(Cl)cc34)cn2)cn1 [Pexidartinib]
- bioluminescence [1]: 0.7
- bioluminescence [2]: 3.05
- bioluminescence [3]: 0.351

SMILES: CN1[C@@H]2CC[C@H]1C[C@@H](OC(c1ccccc1)c1ccccc1)C2.CS(=O)(=O)O [Benztropine mesylate]
- bioluminescence [1]: 1.14
- bioluminescence [2]: 0.793
- bioluminescence [3]: 0.419

SMILES: C#CCN[C@@H]1CCc2ccccc21.CS(=O)(=O)O [Rasagiline Mesylate]
- bioluminescence [1]: 0.604
- bioluminescence [2]: 2.02
- bioluminescence [3]: 1.25

SMILES: CN(C)CCC[C@@]1(c2ccc(F)cc2)OCc2cc(C#N)ccc21.O=C(O)C(=O)O [Escitalopram Oxalate]
- bioluminescence [1]: 1.52
- bioluminescence [2]: 0.773
- bioluminescence [3]: 0.956

SMILES: NC(=O)N1c2ccccc2CC(=O)c2ccccc21 [Oxcarbazepine]
- bioluminescence [1]: 0.572
- bioluminescence [2]: 0.951
- bioluminescence [3]: 1.05

SMILES: CN1C(C(=O)Nc2ccccn2)=C(O)c2ccccc2S1(=O)=O [Piroxicam]
- bioluminescence [1]: 1.07
- bioluminescence [2]: 1.65
- bioluminescence [3]: 1.14

SMILES: CC(C)c1nc(CN(C)C(=O)N[C@H](C(=O)N[C@@H](Cc2ccccc2)C[C@H](O)[C@H](Cc2ccccc2)NC(=O)OCc2cncs2)C(C)C)cs1 [Ritonavir]
- bioluminescence [1]: 1.3
- bioluminescence [2]: 2
- bioluminescence [3]: 1.83

SMILES: CCOc1nc2cccc(C(=O)O)c2n1Cc1ccc(-c2ccccc2-c2nn[nH]n2)cc1 [Candesartan]
- bioluminescence [1]: 0.993
- bioluminescence [2]: 1.68
- bioluminescence [3]: 2.99

SMILES: Cc1ccccc1C(OCCN(C)C)c1ccccc1.O=C(O)CC(O)(CC(=O)O)C(=O)O (stereo not drawn) [Orphenadrine Citrate]
- bioluminescence [1]: 0.847
- bioluminescence [2]: 2.65
- bioluminescence [3]: 0.98

SMILES: Cl.N=C(N)NC(=O)Cc1c(Cl)cccc1Cl [Guanfacine hydrochloride]
- bioluminescence [1]: 1.1
- bioluminescence [2]: 1.24
- bioluminescence [3]: 0.496
